Reference: PubChem BioAssay (Tox21)
“And” between values parts separate entries of the source, which are not always exact repeats. Equal values may be shown once. Inconclusive results are not listed. The source made the active and inactive calls. Calls come from the whole dose curve; as a rule, active = well fitted cell-killing curve with a large enough effect in the repeat runs; inconclusive = weak or mixed curves, or effect the other way; inactive = no such curve, though single readings can be large or run the other way.

test: qHTS assay to identify small molecule antagonists of the sonic hedgehog signaling (Shh) pathway - cell viability counter screen (AID 1259367); conditions: NIH/3T3 Gli1-Luc viability, CellTiter-Fluor, 24 h; series mostly up to 92.4 µM; viability change, negative = cytotoxic: at the top concentration; note: nearly all actives have a fitted effect of over 55% in size
Source text: National Center for Advancing Translational Sciences [NCATS]
NIH Chemical Genomics Center [NCGC]
U.S. Environmental Protection Agency [EPA]
National Institutes of Environmental Health Sciences [NIEHS]
National Toxicology Program [NTP]
U.S. Food and Drug Administration [FDA]
The sonic hedgehog (Shh) pathway is essential for normal embryonic development. Dysregulation of the Shh pathway can cause severe developmental defects in organs. Therefore chemicals that interfere with the pathway are potential developmental toxicants. A cell line designated 3T3Gli1-Luc (DMB/OARSA/CFSAN/FDA, Laurel, MD), a NIH/3T3 derived clone containing stably integrated Gli1-Luc reporter is used to detect chemical interference of the Shh pathway, by changes in the expression of the firefly Luc gene under the control of the Gli1 transcriptional response element. This cell line was used to screen Tox21 libraries for identifying and prioritizing the potential developmental toxicants that interfere Shh pathway. Conditioned medium-stimulated mode was used to screen for chemicals inhibiting Shh signaling. The cytotoxicity of the compounds was tested in parallel by measuring the cell viability using CellTiter-Fluor assay system (Promega, Madison, WI) in the same wells.
Tox21 Assay Protocol Summary:
3T3 Gli1-Luc cells were dispensed at 2,000 per well in 5uL of culture medium into white solid bottom 1536-well plates (Greiner Bio-One, Monroe, NC) using a Multidrop Combi (Thermo Scientific, Waltham, MA) dispenser. The assay plates were incubated at 37 C and 5% CO2 for 4hr, and then 23nL of compounds dissolved in DMSO and positive control were transferred using a Pintool station (Wako, San Diego, CA). The compound transfer was followed by the addition of 1ul conditioned medium or assay buffer using two separate tips of Flying Reagent Dispenser (FRD, Aurora Discovery, San Diego, CA). The assay plates were incubated at 37C and 5% CO2 for 24hr. For viability read, after 23hr of compound treatment, 1uL of CellTiter-Fluor reagent (Promega Corporation, Madison, WI) was added to each well of the assay plates using Flying Reagent Dispenser (FRD, Aurora Discovery, San Diego, CA) and incubated the assay plates at 37C for 1hr. The fluorescence signal was quantified using a ViewLux plate reader (Perkin Elmer, Shelton, CT).
% is set by controls: 0 for no effect and ±100 for the full control effect; potency is the fitted concentration of half-maximal effect.

Compound	viability change, negative = cytotoxic	Potency
O=C(O)C(Cl)(Cl)Br	3.72% (inactive)	–
FC(F)OC(F)(F)C(F)Cl (stereo not given)	5.31% (inactive)	–
CC(=O)OC(c1ccccc1)C(Cl)(Cl)Cl (stereo not given)	0.0401% (inactive)	–
C[CH2][Hg][S]c1ccccc1C(=O)O	–	1.93 µM (active) and 5.96 µM (active)
N#CC(C#N)=Cc1ccc(O)c(O)c1	-9.72% [at 42.5 µM] (inactive)	–
O=C(O)COc1cc(Cl)c(Cl)cc1Cl	–	inactive
C=CCN1C[C@H](C)N([C@H](c2ccc(C(=O)N(CC)CC)cc2)c2cccc(OC)c2)C[C@H]1C	-2% [at 42.5 µM] (inactive)	–
NC(=O)CF	7.48% (inactive)	–
C=CC(=O)OCC	0.853% (inactive)	–
O=P(OCC(Br)CBr)(OCC(Br)CBr)OCC(Br)CBr (stereo not given)	–	55.2 µM (active)
CCCCCBr	-0.739% (inactive)	–
C=CC(C)(CCC=C(C)C)OC(=O)c1ccccc1N (stereo not given)	4.8% (inactive)	–
O=C([O-])c1ccccn1.O=C([O-])c1ccccn1.O=C([O-])c1ccccn1.[Cr+3]	13.5% (inactive)	–
O=C(Cc1ccccc1)OCCc1ccccc1	6.68% (inactive)	–
Oc1cccc(Cl)c1	-3.61% (inactive)	–
O=S(=O)(c1ccccc1)c1ccccc1	5.34% (inactive)	–
O=C(O)C(F)(F)C(F)(F)C(F)(F)C(F)(F)C(F)(F)C(F)(F)C(F)(F)C(F)(F)F	0.57% (inactive)	–
CC(C)(C)c1ccc(CCOc2ncnc3ccccc23)cc1	-4.47% (inactive)	–
CCC[N+](CCC)(CCC)CCC	4.4% (inactive)	–
C=C(Cl)Cl	-4.1% (inactive)	–

Compound	viability change, negative = cytotoxic	Potency
CN(C)c1ccc(N=O)cc1	–	24.4 µM (active) and 27.3 µM (active)
Cc1nc(N(C)C)nc(OC(=O)N(C)C)c1C	-11.3% (inactive)	–
CC(C)C1(C)N=C(c2ncccc2C(=O)O)NC1=O (stereo not given)	-0.889% (inactive)	–
CCc1ccccc1N	-3.78% (inactive)	–
CN1C(=O)CN=C(c2ccccc2)c2cc([N+](=O)[O-])ccc21	-15.7% [at 42.5 µM] (inactive)	–
CCCCCCCCP(=O)(O)O	6.52% (inactive)	–
Cc1nc2ccccc2c(=O)n1-c1ccccc1Cl	–	2.38 µM (active)
CCC(C)(C)O	3.94% (inactive)	–
CN(C)C(=O)Nc1cccc(OC(=O)NC(C)(C)C)c1	7.47% (inactive)	–
COC1=CC(=O)O[C@@H](/C=C/c2ccc3c(c2)OCO3)C1	-12.1% (inactive)	–
O=[N+]([O-])/C=C/c1ccccc1	-26.6% (inactive)	–
CCc1cnc(C2=NC(C)(C(C)C)C(=O)N2)c(C(=O)O)c1 (stereo not given)	–	inactive
O=C(Cc1ccccc1)c1ccccc1	2.7% (inactive)	–
OC[P+](CO)(CO)CO	-2.28% (inactive)	–
CCCCNC(=O)OCC#CI	–	54.2 µM (active) and 61.1 µM (active)
CCCC[N+]1(C)[C@@H]2CC(OC(=O)[C@H](CO)c3ccccc3)C[C@H]1[C@@H]1O[C@@H]12 (stereo not given in full)	-0.513% [at 42.5 µM] (inactive)	–
CC(Oc1cccc(Cl)c1)C(=O)O (stereo not given)	-14% (inactive)	–
Cc1cnc(C2=NC(C)(C(C)C)C(=O)N2)c(C(=O)O)c1 (stereo not given)	2.55% (inactive)	–
Nc1c(Br)cc(Br)c2c1C(=O)c1ccccc1C2=O	-3.04% [at 19 µM] (inactive)	–
CCC(=O)O[C@@H]1C=C2CCC3C(CCC4(C)C3CC[C@@H]4OC(=O)CC)C2CC1 (stereo not given in full)	1.16% [at 42.5 µM] (inactive)	–
